Assay results from PubChem BioAssay (Tox21).
Inconclusive results are not listed. A number with no mark means an inactive call. Calls of active or inactive are those of the source. The call rests on the fitted dose curve; in most records, active means well fitted cell-killing curve with a large enough effect in the repeat runs; inconclusive means weak or mixed curves, or effect the other way; inactive means flat fitted curve, though single readings scatter.

Experiment: cAMP Responsive Elements (CRE) small molecule antagonists, cell-based qHTS assay: qHTS cell viability counter screen (AID 2060913); further: nearly all actives have a fitted effect of over 40% in size
Settings: CRE-bla HEK293T viability, CellTiter-Glo luminescence, 5 h; series mostly up to 92.4 µM; viability change, negative = cytotoxic: at the top concentration
Text: U.S. Tox21 Program National Center for Advancing Translational Sciences [NCATS] Division of Preclinical Innovation [DPI] U.S. Environmental Protection Agency [EPA] National Institutes of Environmental Health Sciences [NIEHS] National Toxicology Program [NTP] U.S. Food and Drug Administration [FDA] Tox21 Assay Overview: CREB (cyclic-AMP Responsive Element Binding Protein) is a cellular transcription factor. It binds to certain DNA sequences called cAMP Responsive Elements (CRE) and regulates the transcription of the genes. […] This cell line can be used to find agonists/antagonists of the cyclic AMP signaling pathway. The activation of the report gene under culture conditions can be detected by fluorescence intensity. This cell line has been used to screen the Tox21 10K compound library to identify agonists that induce oxidative stress. The cytotoxicity of the Tox21 compound library against the CRE-bla cell line was tested in parallel by measuring the cell viability using CellTiter-Glo assay (Promega, Madison, WI) in the same wells.
Tox21 Assay Protocol Summary: CRE-bla Hek 293T cells were suspended in assay medium (DMEM containing 10% dialyzed FBS, 0.1 mM NEAA, 1 mM sodium pyruvate and 25 mM HEPES) and dispensed at 2,000 cells/4 uL /well into 1536-well black wall/clear bottom plates using a Multidrop Combi (ThermoFisher Scientific, Waltham, MA) dispenser. After the assay plates were incubated at 37 C/5% CO2 for 18 hrs, 23 nL of compounds dissolved in DMSO, positive controls or DMSO only was transferred to the assay plate by a pintool workstation (Kalypsys, San Diego, CA), followed by addition of 1 uL of 1.25uM NKH477 (0.25 uM as final concentration) in assay medium using a Flying Reagent Dispenser (Aurora Discovery, San Diego, CA). The plates were incubated at 37 C and 5% CO2 for 3 hrs. Then 1 uL of LiveBLAzer B/G FRET substrate (Invitrogen, Carlsbad, CA) was added to each well using Bioraptr Flying Reagent Dispenser (FRD, Aurora Discovery, San Diego, CA). The plates were incubated at room temperature for 2 h, then fluorescence intensities were measured using an Envision plate reader (PerkinElmer, Shelton, CT) at Excitation 405nm, Emission 460nm and 530nm. The % activity was determined from the ratio of 460nm/530nm. For cell viability readout that measures cytotoxicity, 4 uL /well of CellTiter-Glo reagent was added into the assay plates using Bioraptr FRD. After 30 min incubation at room temperature, the luminescence intensity in the assay plates was measured using a ViewLux (PerkinElmer, Shelton, CT) plate reader.
On the % scale 0 is the no-effect control and ±100 the full control effect; potency means the concentration at half of the fitted maximal effect.

SMILES | viability change, negative = cytotoxic | Potency
CC1(C)C(O)C(C)(C)C1O (stereo not given) | 4.63% | 
CN1CCCC1 | 0.051% | 
O=C(Oc1ccccc1C(=O)O)c1ccccc1O | 7.45% [at 42.5 µM] | 
CCCCCCCCCCCCCCCC(=O)OC[C@H](O)[C@H]1OC(=O)C(O)=C1O | 2.27% | 
Cn1cc(S(C)=O)c(=O)c2ccc(F)cc21 (stereo not given) | 2.55% [at 42.5 µM] | 
CCCCCCCCS(=O)(=O)Cl | 3.16% | 
O=C1O[C@H]([C@@H](O)CO)C(O)=C1O |  | inactive
O=C1c2ccccc2Cc2ccccc21 | 4.7% | 
OC1(c2ccc(Cl)c(C(F)(F)F)c2)CCN(CCCC(c2ccc(F)cc2)c2ccc(F)cc2)CC1 |  | 29.8 µM (active)
Cc1ccc([N+](=O)[O-])c(N)c1 | -3.52% | 
CCC(C)C1CCCCC1=O (stereo not given) | 7.04% | 
O=C(O)Cc1c[nH]c2ccccc12 | 4.45% | 
COC(=O)CC(=O)OC |  | inactive
CCCCCCCOC(=O)c1ccc(O)cc1 |  | inactive
CC(=O)CCC(=O)O |  | inactive
Cc1ncc([N+](=O)[O-])n1CCO |  | inactive
Oc1ccc(Nc2ccccc2)cc1 | 0.474% | 
COC(CC(C)CCCC(C)(C)O)OC (stereo not given) | 9.53% | 
CCC(C)(CCC(C)C)C(=O)[O][Sn]([CH3])([CH3])[O]C(=O)C(C)(CC)CCC(C)C (stereo not given) | -2.88% | 
C/C(=C(/OCCOc1ccc(Cl)cc1)c1ccc(Cl)cc1Cl)n1ccnc1 | -9.46% [at 42.5 µM] | 

SMILES | viability change, negative = cytotoxic | Potency
O=[N+]([O-])c1cncn1CCN1CCOCC1 | 16.6% [at 42.5 µM] | 
CO[Si](C)(C)OC | 0.793% | 
NS(=O)(=O)c1cc(C(=O)O)cc(N2CCCC2)c1Oc1ccccc1 | -5.95% [at 42.5 µM] | 
NC=O |  | inactive
Nc1ccc2cc3ccccc3cc2c1 |  | inactive
CCN(CCO)c1cccc(C)c1 | 2.17% | 
CC(C)(N=C=O)c1cccc(C(C)(C)N=C=O)c1 |  | inactive
OCCN1CCN(CCCN2c3ccccc3C=Cc3ccccc32)CC1 | -0.369% [at 42.5 µM] | 
Nc1ccc(S(=O)(=O)c2ccc(N)cc2)cc1 |  | inactive
CC(C)(C)c1ccc(-c2ccc(C(C)(C)C)cc2)cc1 | -0.11% | 
CN1C(C)(C)CC(O)CC1(C)C | 1.72% | 
COc1cc(Cl)ccc1Cl | -7.2% | 
Cc1cccc(C)c1NC(=O)c1ccc(N)cc1 | 0% [at 42.5 µM] | 
CCOC(=O)CC(=O)OCC |  | inactive
CC(=O)O[C@]1(C(C)=O)CC[C@H]2[C@@H]3C=C(Cl)C4=CC(=O)[C@@H]5C[C@@H]5[C@]4(C)[C@H]3CC[C@@]21C |  | inactive
O=C1c2cccc3c2[C@H](CCC3)CN1[C@@H]1CN2CCC1CC2 | 4.33% [at 42.5 µM] | 
Cc1cccc(C)c1NC(=O)c1ccccc1C(=O)O | -1.26% [at 42.5 µM] | 
O=C(O)CCC(=O)O |  | inactive
COc1cc2[nH]c(=O)[nH]c(=O)c2cc1OC | -0.947% [at 42.5 µM] | 
CCCCOc1ccc(N)cc1 | -14.3% | 
